Each structure is given as a SMILES string. Compounds without any hit were thinned out: in the full panel of roughly 83,000, 20% have a hit.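 Results are percent growth after 48 hours of single-concentration exposure. 100 means growth as in untreated cells, lower positive values show inhibition; negative values down to -100 show cell death.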 Active and inactive are the calls of the source.

The assay concerns SNB-75 CNS. In words: NCI-60 one-dose screen, 48 h (100 = growth as untreated, 0 = no growth, -100 = all killed). Particulars: 10 µM. The method, then: Growth inhibition of the SNB-75 human tumor cell line is measured as a screen for anti-cancer activity. Cells are grown in 96 well plates and exposed to the test compound for 48 hours. Compounds are tested at a single concentration, which is 10^-5 M for most compounds. The reported endpoint is percent growth (GI% or GIPRCNT), where numbers from 0 - 100% represent growth inhibition, and numbers from -100% - 0 represent cell death. For example, a value of 40 represents 60% growth inhibition. A value of 0 means no net growth occurred over the course of the experiment. A value of -40 indicates 40% of cells at the beginning of the experiment died by the end of the experiment. A value of -100 means all cells are dead at the end of the experiment.
NCI-60 Human Tumor Cell Lines Screen was performed using the standard one-dose NCI protocol, which is described in more detail at https://dtp.cancer.gov/discovery_development/nci-60/default.htm.
Compounds with GIPRCNT values below 10 were considered active. Activity score was based on GIPRCNT using the following formula: […]
Score is 0 for GIPRCNT values of 100 or above, 50 for GIPRCNT values of 0, and 100 for GIPRCNT values of -100.
`O=C1Nc2ccc(Cl)cc2/C1=C/c1cccc(OCc2ccccc2)c1`: the growth was 73.9% (inactive).

Turning to `COC(=O)CC1CC1C1Cc2c(nc(N(C)S(C)(=O)=O)nc2C(C)C)-c2ccc(F)cc21` (stereo not given), the growth was 92.3% (inactive).

With `COc1ccc(CN2[C@H](C(=O)NCCCCCCC(=O)NO)Cc3c([nH]c4ccccc34)[C@H]2C2CC2)cc1`, the growth is 10.2% (inactive).

With `Cc1ccc(/C(CSc2nnc(-c3c[nH]c4ccccc34)n2-c2ccccc2)=N/O)cc1`, the growth was -44.2% (active).

Take `Cc1ccc(-c2nc(Nc3ccc(S(N)(=O)=O)cc3)c3ccccc3n2)cc1`: the growth was 87.6% (inactive).

Consider `COc1ccc2[nH]c(=O)c(CSc3nccc(-c4ccc(Cl)cc4)n3)cc2c1`, for which the growth is -11.5% (active).

As to `O=C(Cc1ccc2c(c1)CN(C1CCC(=O)NC1=O)C2=O)NCc1cccc2ccccc12` (stereo not given), the growth is -33.1% (active).

As for `C=C[C@H]1[C@H](O[C@@H]2OC(CO)[C@@H](O)[C@H](O)C2OC(=O)c2c(O)cc(O)cc2-c2cccc(O)c2)OC=C2C(=O)OCC[C@H]21` (stereo not given in full), the growth is 93.2% (inactive).

As to `CN1CCN(c2ccc(Nc3nc(NCCCNC(=O)c4ccccc4)c4sccc4n3)cc2)CC1`, the growth was 110% (inactive).

Regarding `CN(CCF)c1ccc(/C=C/C(=O)c2ccc(N)cc2O)cc1`, the growth is 102% (inactive).

As to `CC1(c2ccccc2)NC(=O)N(CC(=O)Nc2ccc(C(=O)/C=C/C=C/c3ccccc3)cc2)C1=O` (stereo not given), the growth was 54.9% (inactive).

As to `CN1C(=O)N(C)C2SC(N/N=C/C=C/c3ccccc3)=NC21` (stereo not given), the growth is 89.7% (inactive).

For the compound `CC(=O)c1ccc(Nc2nc(SC(C)C)nc(-c3ccccc3)c2C#N)cc1`, the growth is 42.3% (inactive).

For the compound `COc1ccc(-c2nc(Nc3ccccc3S(N)(=O)=O)c3ccccc3n2)cc1`, the growth was 109% (inactive).

As for `COc1ccc(C(=O)/C=C/c2cc(C(F)(F)F)cc(C(F)(F)F)c2)cc1S(N)(=O)=O`, the growth is 12% (inactive).

Take `CS(=O)(=O)Nc1ccc(-c2ccc3c(c2)ncn3-c2ccc(NC(=O)Nc3ccc(Br)cc3)cc2)cc1`: the growth is 21.4% (inactive).

On to `O=S(=O)(Nc1ncccn1)c1ccc(-n2c(-c3ccc(Br)cc3)nc(-c3ccccc3)c2-c2ccccc2)cc1`, for which the growth is 26.5% (inactive).

Take `Cc1ccc(/C=C/C(=O)c2ccc(NC(=O)CSc3nnc(-c4c[nH]c5ccccc45)n3-c3ccccc3)cc2)c(C)c1`: the growth is 92.6% (inactive).

In the case of `C=C1CC[C@H](C(=C)C)[C@H]2C=C(C)C(=O)C3=C(C(=O)[C@@](C)(O)C3)[C@H]12`, the growth was -71% (active).

Take `Cc1ccc(S(=O)(=O)c2nc(-c3ccccc3)oc2S(=O)(=O)CC(=O)N2CCCC2)cc1`: the growth is 14.7% (inactive).

Consider `O=C1Nc2ccc(Cl)cc2/C1=C/c1ccc(OCc2ccccn2)cc1`, for which the growth was 113% (inactive).

`N#Cc1c(NC(=O)c2ccc(C(O)(C(F)(F)F)C(F)(F)F)cc2)sc2c1CCC(=O)C2`: the growth is 16.9% (inactive).

On to `COc1ccc(/C=C/C(=O)c2ccc(N3CCN(C)CC3)cc2)c(C(F)(F)F)c1`, for which the growth is 97.7% (inactive).

For `Cc1noc2c(Cc3ccc([N+](=O)[O-])cc3)nn(CC(=O)N/N=C/c3ccc(Br)cc3)c(=O)c12`, the growth was 104% (inactive).

Turning to `O=C(Nc1ccc(I)cc1)Nc1nc2ccc([N+](=O)[O-])cc2s1`, the growth is -93.4% (active).

Turning to `CC(C)c1ccc(C(=O)Nc2sc3c(c2C(N)=O)CCC(=O)C3=O)cc1`, the growth is 98.2% (inactive).

As for `Cc1ccc(C(=O)CSc2nnc(-c3c[nH]c4ccccc34)n2-c2ccccc2)cc1`, the growth is -1.21% (active).

`CN1CCc2c(sc3ncnc(N/N=C/c4cn(-c5ccccc5)nc4-c4ccc(Cl)cc4)c23)C1`: the growth was 74.1% (inactive).

For `CCOC(=O)c1sc(N/N=C(\C)c2ccc3c(c2)Nc2ccccc2S3)nc1C`, the growth is 97.7% (inactive).

On to `C=C1CCC2C3(C)COC(c4ccccc4F)OC3CCC2(C)C1C/C=C1/C(=O)OCC1O` (stereo not given), for which the growth was -58.3% (active).

In the case of `O=C(/C=C/Nc1ccccc1)c1ccc2c(c1)Nc1ccccc1S2`, the growth was 106% (inactive).

In the case of `O=C(CS(=O)(=O)c1oc(-c2ccc(Cl)cc2)nc1S(=O)(=O)c1ccccc1)N1CCCC1`, the growth was 55.7% (inactive).

In the case of `NC1=NC(c2ccccc2Cl)N=C(Nc2nn[nH]n2)N1` (stereo not given), the growth was 95.2% (inactive).

In the case of `CC1=C2C(=C[C@@](C)(CO)[C@@H]2O)/C(=N\N)[C@](C)(O)C12CC2`, the growth is -85.1% (active).

For the compound `CN(C)c1cccc2c(S(=O)(=O)Nc3cccc(-c4csc(NC(=O)CCCCCN5CCN(c6cc7c(cc6F)C(=O)N(C6CCC(=O)NC6=O)C7=O)CC5)n4)c3)cccc12` (stereo not given), the growth is 60.5% (inactive).

With `CCN(CC)CCOc1ccc(C(=C(C)c2ccccc2)c2ccc(OCCN(CC)CC)cc2)cc1`, the growth is 6.51% (active).

Consider `CCCSc1nc(NC2CC2)c(C#N)c(-c2ccc(OC)cc2)n1`, for which the growth was 103% (inactive).

Turning to `COc1cccc2nc(Nc3cccc(NC(=O)c4ccc(CN5CCCN(C)CC5)c(C(F)(F)F)c4)c3)ccc12`, the growth is -84.5% (active).

Turning to `Cc1ccc(-c2nc(Nc3ccc(C)c(S(N)(=O)=O)c3)c3ccccc3n2)cc1`, the growth is 116% (inactive).

As for `COC[C@@H](CC(C)C)N=C1NC(=O)/C(=C/c2ccc3ncsc3c2)N1`, the growth is -4.85% (active).

(Values after PubChem BioAssay (NCI).)
